From article PMC12864922, “TDP-43 directly inhibits mRNA accumulation in neurites through modulation of mRNA stability”
Whole data set: some 9,900 sequences, median “r (bound/input frequency ratio)” near 0.7, cut for the highest 2% near 6.5. What follows is part of a selection rich in the highest values, with near analogues and random picks from the rest.

B1: ENSMUSG00000061578.1409|Ksr2 (ssRNA)
RNA: GGGAGUUCUACAGUCCGACGAUCGCUUCGAUAUCCGCAUGCUAGGACCUCAGGCCCACUGUUUUCUCCAUGUCUGUCUGUACUGACUGUUGCAGAAUGAGCUGAUGUAUGAUCUUGAUUCUCCAUUUUCCUUCUGGACCACAUGUCUCUUCCUUUUCCUUUUUAGAUCUGUCUUGCUCUCUGUCUCUCUCACUCAUUGCCAACAUGUUGCUGGGAAAGAAUAUUUGAUUUAGAUGCCAAUCAGGAAGGCAAGUAGGAUGGAUGGAUGAGUGAGUGGAUAGGUAGGUAUAUAAAUGGAUGGAUGCUCUUGCGGUCGCACUAGUGUGGAAUUCUCGGGUGUCAAGG
B2: ENSMUSG00000043670.204|Diras1 (ssRNA)
RNA: GGGAGUUCUACAGUCCGACGAUCGCUUCGAUAUCCGCAUGCUAGUGUCCCACCCAGAUGAGGGUGACUUAGAAUUCUGUGUUUAUGUGCCUGUGUGUGUGGAUGGGUGUGUGUCUGUCUUGGGAUGGGGUGUUCUUGCACCACUUUGUGUUCUUAGUGAGACCACAGUGUAAGUGGCCGUGUGUGUGUGUGGGGGGGGGCACCUAGACAUUGUGGUGUGUCUGUAUGGCUCUGUGUUUUCAGGGGUGGGUGACACAGGCCUGUCUGAUGAGCACCAGGUCUGUUCCAGGCUGUGGCAAGCUGGCUCUUGCGGUCGCACUAGUGUGGAAUUCUCGGGUGUCAAGG
B3: ENSMUSG00000043670.216|Diras1 (ssRNA)
RNA: GGGAGUUCUACAGUCCGACGAUCGCUUCGAUAUCCGCAUGCUAGUCUUGGGAUGGGGUGUUCUUGCACCACUUUGUGUUCUUAGUGAGACCACAGUGUAAGUGGCCGUGUGUGUGUGUGGGGGGGGGCACCUAGACAUUGUGGUGUGUCUGUAUGGCUCUGUGUUUUCAGGGGUGGGUGACACAGGCCUGUCUGAUGAGCACCAGGUCUGUUCCAGGCUGUGGCAAGCUGGCUCCUGGCUCAGAAGUGACAAAGCUGCAGUACAGAGGCCUCAGUGUGAGGUCAUCACCUCACAGUGGCUACACUCUUGCGGUCGCACUAGUGUGGAAUUCUCGGGUGUCAAGG
B4: ENSMUSG00000043670.200|Diras1 (ssRNA)
RNA: GGGAGUUCUACAGUCCGACGAUCGCUUCGAUAUCCGCAUGCUAGAGACUUGAGUGGCUCCUGGGCCUGUGUCCCACCCAGAUGAGGGUGACUUAGAAUUCUGUGUUUAUGUGCCUGUGUGUGUGGAUGGGUGUGUGUCUGUCUUGGGAUGGGGUGUUCUUGCACCACUUUGUGUUCUUAGUGAGACCACAGUGUAAGUGGCCGUGUGUGUGUGUGGGGGGGGGCACCUAGACAUUGUGGUGUGUCUGUAUGGCUCUGUGUUUUCAGGGGUGGGUGACACAGGCCUGUCUGAUGAGCACCAGGUCUCUUGCGGUCGCACUAGUGUGGAAUUCUCGGGUGUCAAGG
B5: ENSMUSG00000043670.204|Diras1|34:38;48:57;63:70;103:107;136:148;172:177;180:184;189:193 (ssRNA)
RNA: GGGAGUUCUACAGUCCGACGAUCGCUUCGAUAUCCGCAUGCUAGUGUCCCACCCAGAUGAGGGUGACUUAGAAUUCACACAUUAUGUGCCACACACACACGAUGGCACACACACUGUCUUGGGAUGGGGUGUUCUUGCACCACUUACACAUCUUAGUGAGACCACAGUGUAAGUGGCCCACACACACACACGGGGGGGGCACCUAGACAUUGUGCACACACUCAUACGCUCACACAUUUCAGGGGUGGGUGACACAGGCCUGUCUGAUGAGCACCAGGUCUGUUCCAGGCUGUGGCAAGCUGGCUCUUGCGGUCGCACUAGUGUGGAAUUCUCGGGUGUCAAGG
B6: ENSMUSG00000043670.196|Diras1 (ssRNA)
RNA: GGGAGUUCUACAGUCCGACGAUCGCUUCGAUAUCCGCAUGCUAUGUGGUAUCUGCGAGACUGUCCAGGAGACUUGAGUGGCUCCUGGGCCUGUGUCCCACCCAGAUGAGGGUGACUUAGAAUUCUGUGUUUAUGUGCCUGUGUGUGUGGAUGGGUGUGUGUCUGUCUUGGGAUGGGGUGUUCUUGCACCACUUUGUGUUCUUAGUGAGACCACAGUGUAAGUGGCCGUGUGUGUGUGUGGGGGGGGGCACCUAGACAUUGUGGUGUGUCUGUAUGGCUCUGUGUUUUCAGGGGUGGGUGACACCUCUUGCGGUCGCACUAGUGUGGAAUUCUCGGGUGUCAAGG
B7: ENSMUSG00000043670.195|Diras1 (ssRNA)
RNA: GGGAGUUCUACAGUCCGACGAUCGCUUCGAUAUCCGCAUGCUAAGCCCCUGUGGUAUCUGCGAGACUGUCCAGGAGACUUGAGUGGCUCCUGGGCCUGUGUCCCACCCAGAUGAGGGUGACUUAGAAUUCUGUGUUUAUGUGCCUGUGUGUGUGGAUGGGUGUGUGUCUGUCUUGGGAUGGGGUGUUCUUGCACCACUUUGUGUUCUUAGUGAGACCACAGUGUAAGUGGCCGUGUGUGUGUGUGGGGGGGGGCACCUAGACAUUGUGGUGUGUCUGUAUGGCUCUGUGUUUUCAGGGGUGGGCUCUUGCGGUCGCACUAGUGUGGAAUUCUCGGGUGUCAAGG
B8: ENSMUSG00000043670.199|Diras1 (ssRNA)
RNA: GGGAGUUCUACAGUCCGACGAUCGCUUCGAUAUCCGCAUGCUAGUCCAGGAGACUUGAGUGGCUCCUGGGCCUGUGUCCCACCCAGAUGAGGGUGACUUAGAAUUCUGUGUUUAUGUGCCUGUGUGUGUGGAUGGGUGUGUGUCUGUCUUGGGAUGGGGUGUUCUUGCACCACUUUGUGUUCUUAGUGAGACCACAGUGUAAGUGGCCGUGUGUGUGUGUGGGGGGGGGCACCUAGACAUUGUGGUGUGUCUGUAUGGCUCUGUGUUUUCAGGGGUGGGUGACACAGGCCUGUCUGAUGAGCACUCUUGCGGUCGCACUAGUGUGGAAUUCUCGGGUGUCAAGG
B9: ENSMUSG00000043670.197|Diras1 (ssRNA)
RNA: GGGAGUUCUACAGUCCGACGAUCGCUUCGAUAUCCGCAUGCUAAUCUGCGAGACUGUCCAGGAGACUUGAGUGGCUCCUGGGCCUGUGUCCCACCCAGAUGAGGGUGACUUAGAAUUCUGUGUUUAUGUGCCUGUGUGUGUGGAUGGGUGUGUGUCUGUCUUGGGAUGGGGUGUUCUUGCACCACUUUGUGUUCUUAGUGAGACCACAGUGUAAGUGGCCGUGUGUGUGUGUGGGGGGGGGCACCUAGACAUUGUGGUGUGUCUGUAUGGCUCUGUGUUUUCAGGGGUGGGUGACACAGGCCUCUCUUGCGGUCGCACUAGUGUGGAAUUCUCGGGUGUCAAGG
B10: ENSMUSG00000043670.206|Diras1 (ssRNA)
RNA: GGGAGUUCUACAGUCCGACGAUCGCUUCGAUAUCCGCAUGCUAGAUGAGGGUGACUUAGAAUUCUGUGUUUAUGUGCCUGUGUGUGUGGAUGGGUGUGUGUCUGUCUUGGGAUGGGGUGUUCUUGCACCACUUUGUGUUCUUAGUGAGACCACAGUGUAAGUGGCCGUGUGUGUGUGUGGGGGGGGGCACCUAGACAUUGUGGUGUGUCUGUAUGGCUCUGUGUUUUCAGGGGUGGGUGACACAGGCCUGUCUGAUGAGCACCAGGUCUGUUCCAGGCUGUGGCAAGCUGGCUCCUGGCUCAGCUCUUGCGGUCGCACUAGUGUGGAAUUCUCGGGUGUCAAGG
B11: ENSMUSG00000043670.201|Diras1 (ssRNA)
RNA: GGGAGUUCUACAGUCCGACGAUCGCUUCGAUAUCCGCAUGCUAUGAGUGGCUCCUGGGCCUGUGUCCCACCCAGAUGAGGGUGACUUAGAAUUCUGUGUUUAUGUGCCUGUGUGUGUGGAUGGGUGUGUGUCUGUCUUGGGAUGGGGUGUUCUUGCACCACUUUGUGUUCUUAGUGAGACCACAGUGUAAGUGGCCGUGUGUGUGUGUGGGGGGGGGCACCUAGACAUUGUGGUGUGUCUGUAUGGCUCUGUGUUUUCAGGGGUGGGUGACACAGGCCUGUCUGAUGAGCACCAGGUCUGUUCCUCUUGCGGUCGCACUAGUGUGGAAUUCUCGGGUGUCAAGG
B12: ENSMUSG00000043670.213|Diras1 (ssRNA)
RNA: GGGAGUUCUACAGUCCGACGAUCGCUUCGAUAUCCGCAUGCUAGUGGAUGGGUGUGUGUCUGUCUUGGGAUGGGGUGUUCUUGCACCACUUUGUGUUCUUAGUGAGACCACAGUGUAAGUGGCCGUGUGUGUGUGUGGGGGGGGGCACCUAGACAUUGUGGUGUGUCUGUAUGGCUCUGUGUUUUCAGGGGUGGGUGACACAGGCCUGUCUGAUGAGCACCAGGUCUGUUCCAGGCUGUGGCAAGCUGGCUCCUGGCUCAGAAGUGACAAAGCUGCAGUACAGAGGCCUCAGUGUGAGGUCAUCUCUUGCGGUCGCACUAGUGUGGAAUUCUCGGGUGUCAAGG

These binders were tested against TDP-43 (Homo sapiens, UniProt Q13148 1-414) (assay: RNA Bind-n-Seq with designed 260-mer pool; 25 mM Tris-HCl, 150 mM KCl, 3 mM MgCl2, BSA (printed 500 mg/mL), 20 units/mL SUPERase IN; pH not stated; 500 nM RNA pool, 1 h, 4 C; TDP-43 5, 50, 500 nM; high values mean tight binding). Settings: protein: recombinant; tags: SBP (GST cleaved off with PreScission; pGEX-GST-SBP).
Sequence of TDP-43 (Q13148 whole entry): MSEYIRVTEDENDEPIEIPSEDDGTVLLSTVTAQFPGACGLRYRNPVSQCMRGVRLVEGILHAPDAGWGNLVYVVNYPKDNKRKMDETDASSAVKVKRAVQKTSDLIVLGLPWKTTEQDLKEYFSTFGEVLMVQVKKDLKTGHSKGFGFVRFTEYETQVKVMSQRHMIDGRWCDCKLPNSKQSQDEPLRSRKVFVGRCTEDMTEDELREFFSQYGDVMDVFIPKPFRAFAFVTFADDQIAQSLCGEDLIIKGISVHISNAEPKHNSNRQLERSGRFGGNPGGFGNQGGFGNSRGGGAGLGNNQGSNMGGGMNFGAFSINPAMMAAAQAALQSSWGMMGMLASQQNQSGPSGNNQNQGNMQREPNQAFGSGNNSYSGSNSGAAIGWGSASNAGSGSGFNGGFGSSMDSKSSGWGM
Outline: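 In 25 mM Tris-HCl, 150 mM KCl, 3 mM MgCl2, BSA and SUPERase IN, 500 nM of an in vitro-transcribed 260-nt 3′ UTR oligo pool was incubated for 1 h at 4 °C with SBP-tagged TDP-43 (5, 50 or 500 nM) captured on streptavidin beads. RNA remaining after washes was biotin-eluted, reverse transcribed, PCR-amplified and sequenced. Binding, R, is the bound-sample abundance of each oligo, normalized to mapped reads, divided by its abundance in input. Each duplicate used a separate, independent protein batch.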

Row | Binder | binding signal
1 | B1 | 1.55 R (bound/input frequency ratio)
2 | B2 | 6.58 R (bound/input frequency ratio)
3 | B3 | 3.28 R (bound/input frequency ratio)
4 | B4 | 11.3 R (bound/input frequency ratio)
5 | B5 | 1.1 R (bound/input frequency ratio)
6 | B6 | 6.21 R (bound/input frequency ratio)
7 | B7 | 5.71 R (bound/input frequency ratio)
8 | B8 | 5.44 R (bound/input frequency ratio)
9 | B9 | 7.91 R (bound/input frequency ratio)
10 | B10 | 6.69 R (bound/input frequency ratio)
11 | B11 | 4.7 R (bound/input frequency ratio)
12 | B12 | 6.42 R (bound/input frequency ratio)
